Results on 16 compounds are retold here after PubChem BioAssay.

A short description of assay [1]: PMA/ionomycin-induced NF-kB reporter inhibitors, Jurkat retest, confirmation, T-cell NF-kB inhibitor project, cell-based, luminescence, single concentration (AID 435020;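 active means inhibition reaching about 45% at 4 µM in either replicate, limit read from the data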;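 further: plate controls were PMA/ionomycin stimulated DMSO wells for no effect and unstimulated DMSO wells for full effect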). The note with it: Jurkat NF-kB luciferase, 16 h, at 4 µM, stronger effect = higher value.
In assay [2] the target is Sentrin-specific protease 8 (Homo sapiens) (UniProt Q96LD8). As to the kind of experiment: SENP8 protease inhibitors, retest, confirmation, biochemical, luminescence, single concentration (AID 488912;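 active means mean inhibition across replicates above about 50%, limit read from the data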). The note with it: Recombinant SENP8, Z-RLRGG-aminoluciferin luminescence, 60 min; at 12.5 µM; stronger effect = higher value.
Assay [3] concerns the target Sentrin-specific protease 6 (Homo sapiens) (UniProt Q9GZR1). As to the kind of experiment: SENP6 protease inhibitors, confirmation, biochemical, luminescence, single concentration (AID 488915). The note with it: recombinant SENP6, Z-RLRGG-aminoluciferin luminescence; at 12.5 µM; stronger effect = higher value.
Assay [4] addresses Sentrin-specific protease 7 (Homo sapiens) (UniProt Q9BQF6). Description: SENP7 protease inhibitors, retest, confirmation, biochemical, luminescence, single concentration (AID 488917). The note with it: recombinant SENP7, Z-RLRGG-aminoluciferin luminescence, 40 min; at 12.5 µM; stronger effect = higher value.
The target of the next assay is Caspase-3 (Homo sapiens) (UniProt P42574). As to the kind of experiment: caspase-3 protease inhibitors, confirmation, selectivity assay for SENP inhibitor project, biochemical, single concentration (AID 488918;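 active means mean inhibition above about 50%, limit read from the data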;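 further: plate controls were enzyme with DMSO for no effect and wells without caspase-3 for full effect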). The note with it: purified caspase-3, Z-DEVD-aminoluciferin luminescence, 60 min; at 12.5 µM; stronger effect = higher value.
Assay [5] is described as follows: luciferase luminescence interference by compounds, confirmation, artefact control for SENP inhibitor project, biochemical, single concentration, SENP8 reaction pre-completed (AID 488919;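 active means mean inhibition above about 50% when retested at one dose, limit read from the data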;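 further: plate controls were DMSO wells with completed reaction for no effect and substrate without enzyme for full effect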). The note with it: Pre-incubated SENP8/Z-RLRGG-aminoluciferin, at 12.5 µM, stronger effect = higher value.
The target of assay [6] is Tumor necrosis factor receptor superfamily member 10B (Homo sapiens) (UniProt O14763). Description: caspase-8 TRAIL sensitization, hit retest, confirmation, cell-based, NB7+caspase-8, with/without TRAIL, luminescence panel (AID 651596; in the data active means activity above about 50%). The note with it: NB7 neuroblastoma + caspase-8, TRAIL sensitization, luminescence viability, with TRAIL, mean of runs, at 10 µM, stronger effect = higher value.

Assay in assay [7]: as above
The note with it: NB7 neuroblastoma + caspase-8, without TRAIL, luminescence viability, without TRAIL, mean of runs, at 10 µM.

The target in assay [8] is COP9 signalosome complex subunit 5 (Homo sapiens) (UniProt Q92905). As to the kind of experiment: Csn5 deneddylation inhibitors, confirmation, biochemical, fluorescence polarization, single concentration, SCF-Nedd8OG substrate (AID 720654; in the data active means inhibition above about 50%;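 further: 0% = DMSO with enzyme and 100% = no enzyme wells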). The note with it: Csn5 deneddylation of SCF-Nedd8OG, 90 min, at 16.6 µM, stronger effect = higher value.
Assay [9] addresses 72 kDa type IV collagenase (Homo sapiens) (UniProt P08253). As to the kind of experiment: MMP-2 protease inhibition counter-screen, confirmation, counter-screen for CSN deneddylation inhibitor project, biochemical, fluorescence, single concentration (AID 720655;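 active means corrected plate-normalized z-score of 5 or more, or -5 or less, or inhibition of 15% or more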;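 further: plate controls were DMSO wells with enzyme for no effect and buffer wells lacking MMP-2 for full effect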). The note with it: recombinant MMP-2, FRET substrate fluorescence, 60 min; at 16.6 µM.
Another assay deals with Prothrombin (Bos taurus) (UniProt P00735). Description: bovine thrombin inhibition counter-screen, confirmation, counter-screen for CSN deneddylation inhibitor project, biochemical, fluorescence polarization, single concentration (AID 720656;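 active means inhibition at or above a set limit, with a fluorescence interference ratio between 0.5 and a set maximum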). The note with it: bovine thrombin cleavage of Ub4-pepOG, at 16.6 µM, stronger effect = higher value.
Assay [10] in a line: activators of apoptotic CHOP UPR arm, confirmation, cell-based, CHO-CHOP luciferase reporter, single concentration (AID 463112; in the data active means activation above about 33%;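 further: 0% = DMSO wells and 100% = tunicamycin 10 µg/mL wells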). The note with it: CHO-CHOP cells, CHOP-luciferase reporter luminescence; at 10 µM; stronger effect = higher value; percent of tunicamycin response, DMSO as zero.
The nature of assay [11]: inhibition of Brca1/Bard1 split-luciferase complementation, confirmation, counter-screen for Mdm2/MdmX interaction inhibitor project, luminescence, single concentration (AID 504668; call rule not given here). The note with it: Brca1/Bard1 bimolecular luciferase complementation counterscreen, at 8 µM, stronger effect = higher value.
A short description of assay [12]: Peg3 promoter reporter inhibitors, retest, confirmation, cell-based, HeLa, luciferase reporter, single concentration (AID 602417;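 active means at 20 µM dose, 40% or more inhibition averaged across four replicates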). The note with it: HeLa PEG-Prom luciferase reporter, luminescence, overnight; at 20 µM; stronger effect = higher value.
Assay [13] can be described thus: HIF-2a reporter inhibitor retest, confirmation, luminescence, 786-0 RCC cells (AID 651580;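 active means mean inhibition across four replicates of at least 40 percent at the single tested concentration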). The note with it: HIF-2a luciferase reporter luminescence, overnight, at 18.8 µM, stronger effect = higher value.
Assay [14] in a line: HIF-1a luciferase reporter signal reduction – MiaPaCa-2 cells, single concentration, counter-screen for HIF-2a inhibitor project, confirmation (AID 651589;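 active means mean inhibition of the reporter signal across four replicates at the single tested dose of 50% or more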). The note with it: MiaPaCa-2 HIF-1a luciferase reporter, desferoxamine, overnight; at 18.8 µM; stronger effect = higher value.
In assay [15] the target is Protein Mdm4 (Homo sapiens) + E3 ubiquitin-protein ligase Mdm2 (Homo sapiens) (UniProt O15151+Q00987). Description: retested Mdm2-MdmX interaction blockers, confirmation, cell-based, luminescence, single concentration, set 2 (AID 504601;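 active means mean inhibition of the luminescence signal across two replicates at or above 26 percent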). The note with it: SaOS-2 split-luciferase Mdm2/MdmX complementation, at 8 µM, stronger effect = higher value.
Assay [16] concerns the target Carboxy-terminal domain RNA polymerase II polypeptide A small phosphatase 1 (Homo sapiens) (UniProt Q9GZU7). Description: Scp-1 binding by thermal shift, confirmation, orthogonal assay for Scp-1 inhibitor project, biophysical, differential scanning fluorimetry (AID 540329;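 active means substances whose mean melting-temperature shift, as a percentage of the reference inhibitor's shift, reaches about 5.3%, limit read from the data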;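 further: 0% = Tm of DMSO wells and 100% = Tm with sodium orthovanadate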). The note with it: Recombinant SCP1, Sypro Orange thermal shift Tm; at 40 µM; stronger effect = higher value.

Structures are written as SMILES. The list shows a part of the results. Activity calls are given as the source filed them.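 How the source made its calls, unless noted: active means mean inhibition above about 50% in the one-dose retest (limit read from the data); inactive means the rest.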

Tumor necrosis factor receptor superfamily member 10B (Homo sapiens), sequence (O14763 whole entry, looked up): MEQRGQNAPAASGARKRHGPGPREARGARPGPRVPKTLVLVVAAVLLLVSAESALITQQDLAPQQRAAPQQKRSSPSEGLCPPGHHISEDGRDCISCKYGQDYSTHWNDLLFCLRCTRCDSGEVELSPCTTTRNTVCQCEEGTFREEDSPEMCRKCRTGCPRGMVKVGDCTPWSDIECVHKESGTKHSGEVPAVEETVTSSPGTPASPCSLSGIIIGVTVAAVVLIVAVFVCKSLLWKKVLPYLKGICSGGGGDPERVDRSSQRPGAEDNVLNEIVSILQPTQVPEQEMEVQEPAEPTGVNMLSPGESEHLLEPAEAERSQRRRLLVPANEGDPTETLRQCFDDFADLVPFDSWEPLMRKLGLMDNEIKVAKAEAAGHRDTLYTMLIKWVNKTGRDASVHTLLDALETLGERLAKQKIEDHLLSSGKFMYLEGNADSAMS
Caspase-3 (Homo sapiens), sequence (P42574 28-227 limits assumed): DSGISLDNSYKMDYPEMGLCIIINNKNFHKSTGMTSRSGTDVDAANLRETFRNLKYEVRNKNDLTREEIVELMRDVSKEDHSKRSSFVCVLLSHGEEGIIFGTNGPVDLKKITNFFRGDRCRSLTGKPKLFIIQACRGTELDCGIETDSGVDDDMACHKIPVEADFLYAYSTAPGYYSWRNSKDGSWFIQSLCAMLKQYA
Sentrin-specific protease 6 (Homo sapiens), sequence (Q9GZR1 628-1112 limits assumed): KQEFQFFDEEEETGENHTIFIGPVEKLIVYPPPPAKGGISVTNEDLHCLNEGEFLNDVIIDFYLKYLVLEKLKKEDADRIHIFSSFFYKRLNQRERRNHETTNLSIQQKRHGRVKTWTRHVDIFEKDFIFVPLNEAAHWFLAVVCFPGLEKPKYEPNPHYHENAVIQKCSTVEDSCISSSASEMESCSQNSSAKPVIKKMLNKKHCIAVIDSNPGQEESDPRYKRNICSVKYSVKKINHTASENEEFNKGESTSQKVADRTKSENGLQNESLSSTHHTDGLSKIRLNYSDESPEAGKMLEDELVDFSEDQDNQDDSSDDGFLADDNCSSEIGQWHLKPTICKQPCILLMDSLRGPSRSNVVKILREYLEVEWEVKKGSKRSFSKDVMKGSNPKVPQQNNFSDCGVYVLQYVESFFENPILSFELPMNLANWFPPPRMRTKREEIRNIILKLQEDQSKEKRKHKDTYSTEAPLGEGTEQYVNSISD
Sentrin-specific protease 8 (Homo sapiens), sequence (Q96LD8 whole entry, looked up): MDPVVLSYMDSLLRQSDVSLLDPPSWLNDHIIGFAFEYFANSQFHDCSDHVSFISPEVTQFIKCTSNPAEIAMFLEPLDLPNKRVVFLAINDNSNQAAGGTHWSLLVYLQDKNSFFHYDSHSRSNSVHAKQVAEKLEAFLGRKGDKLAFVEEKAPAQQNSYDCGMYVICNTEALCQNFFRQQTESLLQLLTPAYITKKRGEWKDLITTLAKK
Sentrin-specific protease 7 (Homo sapiens), sequence (Q9BQF6 706-1050 limits assumed): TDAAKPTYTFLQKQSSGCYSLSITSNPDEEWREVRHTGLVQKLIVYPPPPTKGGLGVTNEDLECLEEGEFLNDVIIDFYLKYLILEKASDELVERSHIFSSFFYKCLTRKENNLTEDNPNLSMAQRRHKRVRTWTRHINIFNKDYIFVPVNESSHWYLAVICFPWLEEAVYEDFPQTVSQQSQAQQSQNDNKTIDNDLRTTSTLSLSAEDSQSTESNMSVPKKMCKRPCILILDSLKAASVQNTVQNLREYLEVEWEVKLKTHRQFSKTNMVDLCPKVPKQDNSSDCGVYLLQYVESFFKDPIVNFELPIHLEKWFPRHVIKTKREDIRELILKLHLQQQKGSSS
Carboxy-terminal domain RNA polymerase II polypeptide A small phosphatase 1 (Homo sapiens), sequence (Q9GZU7 76-261 limits assumed): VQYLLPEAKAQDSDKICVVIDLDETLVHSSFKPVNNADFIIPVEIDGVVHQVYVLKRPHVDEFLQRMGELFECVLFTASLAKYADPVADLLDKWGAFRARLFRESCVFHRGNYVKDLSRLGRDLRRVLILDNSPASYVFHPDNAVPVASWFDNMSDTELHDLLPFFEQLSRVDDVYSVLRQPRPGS
72 kDa type IV collagenase (Homo sapiens), sequence (P08253 whole entry, looked up): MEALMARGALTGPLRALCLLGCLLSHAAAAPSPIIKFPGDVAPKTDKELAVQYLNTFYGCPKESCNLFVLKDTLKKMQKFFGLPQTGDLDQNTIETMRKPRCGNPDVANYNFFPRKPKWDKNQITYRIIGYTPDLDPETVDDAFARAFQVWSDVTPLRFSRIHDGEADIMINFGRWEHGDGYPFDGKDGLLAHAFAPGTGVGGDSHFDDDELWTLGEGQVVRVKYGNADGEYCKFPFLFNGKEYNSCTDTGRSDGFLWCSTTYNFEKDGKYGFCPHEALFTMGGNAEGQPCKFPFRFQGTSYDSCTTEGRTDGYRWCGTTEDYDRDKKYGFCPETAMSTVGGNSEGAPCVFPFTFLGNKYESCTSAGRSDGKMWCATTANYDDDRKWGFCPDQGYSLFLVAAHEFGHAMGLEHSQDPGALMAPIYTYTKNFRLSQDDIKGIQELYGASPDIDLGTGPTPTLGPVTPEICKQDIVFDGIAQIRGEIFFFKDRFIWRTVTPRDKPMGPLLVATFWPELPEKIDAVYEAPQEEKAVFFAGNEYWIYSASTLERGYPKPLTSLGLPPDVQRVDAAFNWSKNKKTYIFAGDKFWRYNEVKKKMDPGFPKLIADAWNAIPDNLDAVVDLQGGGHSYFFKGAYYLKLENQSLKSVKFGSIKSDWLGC
Protein Mdm4 (Homo sapiens) + E3 ubiquitin-protein ligase Mdm2 (Homo sapiens), sequence (O15151 whole entry, looked up, the tested form may be a part): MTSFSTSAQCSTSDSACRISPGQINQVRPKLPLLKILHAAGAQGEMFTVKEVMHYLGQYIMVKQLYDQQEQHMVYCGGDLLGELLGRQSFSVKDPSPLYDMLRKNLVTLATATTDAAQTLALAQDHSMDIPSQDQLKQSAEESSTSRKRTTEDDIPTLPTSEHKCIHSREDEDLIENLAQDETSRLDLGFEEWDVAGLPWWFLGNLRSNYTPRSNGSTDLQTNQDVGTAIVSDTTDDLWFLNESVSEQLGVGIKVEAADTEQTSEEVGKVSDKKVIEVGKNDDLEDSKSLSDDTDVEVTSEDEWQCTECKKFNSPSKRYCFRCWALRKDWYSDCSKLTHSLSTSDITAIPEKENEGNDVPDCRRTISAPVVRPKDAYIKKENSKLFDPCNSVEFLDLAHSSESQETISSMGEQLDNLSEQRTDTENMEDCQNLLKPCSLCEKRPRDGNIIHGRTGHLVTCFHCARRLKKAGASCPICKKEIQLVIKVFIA
Protein Mdm4 (Homo sapiens) + E3 ubiquitin-protein ligase Mdm2 (Homo sapiens), sequence (Q00987 whole entry, looked up, the tested form may be a part): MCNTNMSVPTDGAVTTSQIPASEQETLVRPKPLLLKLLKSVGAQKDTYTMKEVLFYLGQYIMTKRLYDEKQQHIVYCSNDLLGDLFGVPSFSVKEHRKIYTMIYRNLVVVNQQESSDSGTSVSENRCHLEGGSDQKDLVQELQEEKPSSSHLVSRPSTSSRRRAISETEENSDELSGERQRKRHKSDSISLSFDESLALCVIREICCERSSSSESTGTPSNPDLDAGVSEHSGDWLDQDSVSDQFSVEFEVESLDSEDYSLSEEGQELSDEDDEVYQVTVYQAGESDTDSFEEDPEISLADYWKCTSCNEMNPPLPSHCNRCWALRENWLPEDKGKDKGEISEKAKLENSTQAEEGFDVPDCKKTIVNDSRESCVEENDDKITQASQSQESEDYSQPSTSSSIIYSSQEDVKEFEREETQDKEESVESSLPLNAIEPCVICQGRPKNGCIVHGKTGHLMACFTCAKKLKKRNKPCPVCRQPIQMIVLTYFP
Prothrombin (Bos taurus), sequence (P00735 whole entry, looked up): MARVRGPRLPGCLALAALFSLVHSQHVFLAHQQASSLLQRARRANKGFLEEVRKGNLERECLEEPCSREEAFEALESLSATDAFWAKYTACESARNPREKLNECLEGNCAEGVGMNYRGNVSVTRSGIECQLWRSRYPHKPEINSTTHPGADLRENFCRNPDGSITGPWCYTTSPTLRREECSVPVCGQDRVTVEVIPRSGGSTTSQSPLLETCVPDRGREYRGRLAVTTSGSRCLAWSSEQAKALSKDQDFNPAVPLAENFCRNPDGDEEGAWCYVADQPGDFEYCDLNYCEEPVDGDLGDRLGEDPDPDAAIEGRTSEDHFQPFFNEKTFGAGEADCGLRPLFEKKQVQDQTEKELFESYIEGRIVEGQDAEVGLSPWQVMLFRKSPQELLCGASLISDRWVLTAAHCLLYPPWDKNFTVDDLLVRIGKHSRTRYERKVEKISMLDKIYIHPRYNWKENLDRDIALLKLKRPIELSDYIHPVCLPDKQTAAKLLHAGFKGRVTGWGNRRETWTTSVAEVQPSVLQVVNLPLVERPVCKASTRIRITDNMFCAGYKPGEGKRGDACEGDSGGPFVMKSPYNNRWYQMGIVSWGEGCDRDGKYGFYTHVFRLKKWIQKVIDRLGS
COP9 signalosome complex subunit 5 (Homo sapiens), sequence (Q92905 whole entry, looked up, one chain of several): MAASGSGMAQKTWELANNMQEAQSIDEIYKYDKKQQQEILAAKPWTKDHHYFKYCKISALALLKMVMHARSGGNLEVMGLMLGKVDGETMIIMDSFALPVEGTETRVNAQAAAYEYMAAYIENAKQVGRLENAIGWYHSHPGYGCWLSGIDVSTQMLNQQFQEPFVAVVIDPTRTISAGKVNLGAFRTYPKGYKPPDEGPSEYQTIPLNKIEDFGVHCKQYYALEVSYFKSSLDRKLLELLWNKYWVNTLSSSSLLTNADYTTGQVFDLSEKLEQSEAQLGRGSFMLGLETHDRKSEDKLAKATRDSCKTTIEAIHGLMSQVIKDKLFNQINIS

For the compound `O=[N+]([O-])c1ccc2oc(-c3cccc(O)c3)nc2c1`, the inhibition in assay [1] was -113% (inactive); in assay [2], 90.4% (active); in assay [3] it was 90.4% (active); in assay [4] it was 99% (active); with Caspase-3 (Homo sapiens), 85.8% (active); in assay [5], 84.4% (active).
In the case of `c1ccc2[nH]c(-c3nc4ccccc4[nH]3)nc2c1`, the inhibition is -90% (inactive) in assay [1]; -14.2% (inactive) in assay [2]; 42.7% (inactive) in assay [3]; 77.8% (active) in [4]; 77.3% (active) with Caspase-3 (Homo sapiens); 50.8% (active) in assay [5]. The results for the activity in [6] and in [7] were 80.2% and 77.8%, respectively.
As for `CC[n+]1cc(C)ccc1/C=C/c1ccc(N(C)C)cc1`, the inhibition was 46% (inactive) in assay [1], 56.8% (active) in assay [8], -78.8% (active) in [9] and 63.1% (active) with Prothrombin (Bos taurus).
Turning to `COc1ccc(OC)c(Nc2nc(-c3ccc(O)c(O)c3)cs2)c1`, the activation in [10] was 187% (active).
Regarding `COc1ccc(C(C[N+](=O)[O-])n2nc(C)cc2C)cc1` (stereo unspecified), in assay [10], the activation was 60% (active).
As to `COC(=O)Cc1[nH]n(-c2nc3ccccc3s2)c(=O)c1C(C)=Nc1ccc(OC)cc1`, the inhibition in assay [1] was 79.2% (active); in assay [11], 26.2% (active); in assay [12] it was 86.3% (active); in assay [13], 82.3% (active); in [14], 92.7% (active). In addition, the figures for the activity in assay [6] and in assay [7] were 47% and 40.9%, respectively.
As for `Cc1ccc(O)c(NC(=O)c2cc(-c3ccco3)on2)c1`, the inhibition in assay [1] was 52.2% (active); in assay [2] it was 30.6% (inactive); in assay [3], 36.5% (inactive); in [4], 81.1% (active); with Caspase-3 (Homo sapiens), 44.4% (inactive); in [5] it was 14.4% (inactive).
In the case of `Cc1cccc(C)c1NC(=O)C(Cl)C(=O)c1ccccc1` (stereo unspecified), the activation in assay [10] was 85.6% (active).
`CS(=O)(=O)N(Cc1ccccc1)c1ccc(C(=O)NN=C2CCCCCC2)cc1`: in assay [10], the activation is -1.8% (inactive).
With `O=C(NCCc1ccc(Cl)cc1)c1cccc(N2CCCC2=O)c1`, the activation in assay [10] was 1.95% (inactive).
On to `COc1ccc(Nc2nc(-c3ccccc3)cs2)cc1`, for which the inhibition was -140% (inactive) in assay [1]; 49.3% (inactive) in assay [2]; 89.6% (active) in assay [3]; 100% (active) in [4]; 83.7% (active) in the assay with Caspase-3 (Homo sapiens); 53.8% (active) in assay [5].
Take `O=c1oc2ccccc2cc1-c1cn(-c2ccccc2)c(=S)[nH]1`: the inhibition was 80.8% (active) in assay [1]; 39.3% (inactive) in [2]; 47.9% (inactive) in assay [3]; 81.7% (active) in [4]; 81.8% (active) in the assay with Caspase-3 (Homo sapiens); 19.1% (inactive) in assay [5]. Also, the inhibition in assay [15] is 92% (active).
Take `COCCNc1nc(-n2nc(C)cc2C)nc2sc3c(c12)CCCC3`: the activation in assay [10] is 8.5% (inactive).
With `Cc1ccc(-c2nnc(-c3ccc(NC(=O)c4cccs4)cc3)o2)cc1`, in [10], the activation is 134% (active).
In the case of `N/C(=N\OC(=O)N1c2ccccc2Sc2ccccc21)c1ccc(Br)cc1`, the inhibition in assay [1] is 6.45% (inactive). Moreover, in assay [16], the thermal shift relative to vanadate control was -22.1% (inactive).
`CC1(C)CC(N2CCN(C(c3ccccc3)c3ccccc3)CC2)=CC(=[N+]2CCCCC2)C1`: the inhibition in [1] is 69.6% (active). For the same compound, the activity was determined as 74.7% in assay [6] and 56.2% in assay [7].
